Our source for the Potency values is PubChem BioAssay (NCATS).

The target of experiment [1] is Cytochrome P450 3A4 (Homo sapiens) (UniProt P08684). Kind of experiment: qHTS Assay for Activators of Cytochrome P450 3A4 (AID 885). Further: nearly all actives have a fitted effect of over 65% in size. In a few lines:
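Luminescent readout of luciferin formed from 25 uM Luciferin-PPXE (KM level) by 20 nM CYP3A4 in 200 mM KPO4, with 60 min NADPH-driven reaction at room temperature after 10 min compound exposure. Ketoconazole (57 uM) defined 100% inhibition.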

The nature of experiment [2]: Confirmation and Secondary Assay for Modulators of Hemoglobin Beta Chain Splicing at IVS2 654 locus (AID 910).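 Further: HeLa cells stably carrying EGFP split by mutant beta-globin IVS2-654 intron.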 The method in brief: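 HeLa cells stably expressing EGFP interrupted by β-globin IVS2-654 intron, seeded overnight in Opti-MEM/2% FCS, then treated 2 days at 37 °C. Restored splicing read as total peak GFP intensity per well by laser scanning cytometry (488 nm excitation, 500–520 nm emission); 500 nM antisense PNA as control.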

A short description of experiment [3]: Confirmation and Secondary Assay for Modulators of Hemoglobin Beta Chain Splicing at IVS2 705 locus (AID 930).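 Further: HeLa cells stably expressing the EGFP-705 splicing reporter; GFP fluorescence per well restored by corrected splicing of the IVS2-705 intron in EGFP.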 In a few lines:
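HeLa cells stably carrying EGFP interrupted by mutant beta-globin intron 2 (IVS2-705) treated 2 days at 37C with compound; 500 nM antisense PNA as control. Correct splicing read as total peak GFP intensity per well by laser-scanning cytometry.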

Experiment [4] has as its target Cytochrome P450 3A4 (Homo sapiens) (UniProt P08684). As to the kind of experiment: qHTS Assay for Inhibitors and Substrates of Cytochrome P450 3A4 (AID 884). Further: nearly all actives have a fitted effect of over 50% in size. In a few lines: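 Luminescent readout of luciferin produced by CYP3A4 (20 nM) dealkylation of Luciferin-PPXE, 25 uM (its KM). NADPH-driven reaction ran 60 min at RT after 10 min compound preincubation; data scaled to 57 uM ketoconazole as 100% inhibition.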

The next experiment deals with 7G8. Kind of experiment: qHTS profiling for inhibitors of Plasmodium falciparum proliferation (AID 504749). Further: nearly all actives have a fitted effect of over 60% in size. Further: potency means the concentration at half of the fitted maximal effect. Particulars: P. falciparum in erythrocytes, SYBR Green DNA, 72 h; series mostly up to 12.8 µM. In a few lines:
(§1)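 Each compound contacts P. falciparum-infected red blood cells for 72 h at 37 C; lysis buffer (Tris, EDTA, saponin, Triton X, SYBR Green I) is added and fluorescence measured next morning; values normalized to controls.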

Another experiment concerns ATS95. The experiment is described as above. Particulars: P. falciparum in erythrocytes, SYBR Green DNA, 72 h; series mostly up to 12.8 µM. In a few lines: as §1
For the next experiment, the system named is CP203. Described as above. Particulars: P. falciparum in erythrocytes, SYBR Green DNA, 72 h; series mostly up to 12.8 µM. In a few lines:
as §1

The test system of another experiment is DIV14. Described as above. Particulars: P. falciparum in erythrocytes, SYBR Green DNA, 72 h; series mostly up to 12.8 µM. The method in brief:
as §1

A further experiment deals with GB4. Described as above. Particulars: P. falciparum in erythrocytes, SYBR Green DNA, 72 h; series mostly up to 12.8 µM. In a few lines:
as §1

Experiment [5] in a line: S16 Schwann cell PMP22 intronic element firefly luciferase assay (AID 624032). Further: nearly all actives have a fitted effect of over 30% in size. Further: potency means the concentration at half of the fitted maximal effect. In a few lines: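 Rat S16 Schwann cells stably carrying firefly luciferase driven by a PMP22 intronic element, in 10% FBS, treated 24 h at 37 C. ONE-Glo luminescence normalized to PTC124 control and DMSO (0%); curves classed by r2, magnitude and activity.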
Experiment [6] is described as follows: S16 Schwann cell PMP22 intronic element beta-lactamase assay (AID 624044; calls by dose curve; further: nearly all actives have a fitted effect of over 15% in size). The method in brief:
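Beta-lactamase reporter under a PMP22 intronic regulatory element in stable S16 rat Schwann cells; 24 h compound exposure. 460 nm blue signal normalized between DMSO (0%) and potassium clavulanate, with 535 nm FRET tracking viability; curves classed by r2 and response.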

Results filed as inconclusive are left out. Calls of active or inactive are those of the source. Unless noted, the call rests on the fitted dose curve; in most records, active means well fitted curve in the direction sought with a large enough effect; inconclusive means small, poorly fitted or top-dose-only effect, or another doubt; inactive means no such curve, though single readings can be large; an effect the other way counts as inactive or inconclusive. Peptide text beside a SMILES is read from it.

Sequence of Cytochrome P450 3A4 (Homo sapiens) (P08684 whole entry, looked up): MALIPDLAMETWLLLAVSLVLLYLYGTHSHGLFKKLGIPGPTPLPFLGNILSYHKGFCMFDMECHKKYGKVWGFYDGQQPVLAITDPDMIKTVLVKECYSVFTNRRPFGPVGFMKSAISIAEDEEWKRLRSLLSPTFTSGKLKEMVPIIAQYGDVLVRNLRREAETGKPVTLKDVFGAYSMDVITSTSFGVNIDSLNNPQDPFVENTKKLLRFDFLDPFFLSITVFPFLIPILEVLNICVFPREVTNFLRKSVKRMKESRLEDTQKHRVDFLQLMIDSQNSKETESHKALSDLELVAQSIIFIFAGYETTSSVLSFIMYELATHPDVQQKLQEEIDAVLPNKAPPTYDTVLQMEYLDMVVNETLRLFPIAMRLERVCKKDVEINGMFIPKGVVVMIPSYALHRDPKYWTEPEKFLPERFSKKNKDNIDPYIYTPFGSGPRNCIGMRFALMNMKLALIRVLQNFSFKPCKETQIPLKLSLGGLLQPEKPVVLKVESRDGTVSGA

Turning to `COc1c(O)cc(O)cc1O`, the Potency entry in experiment [1], in [2] and in experiment [3] was “inactive” each time.
In the case of `NC(C(=O)O)[C@@H]1CC(Cl)=NO1` (stereo not given in full), the Potency result in experiment [4], in [2] and in experiment [3] was “inactive” in each case. Also, the Potency in the experiment with 7G8 was 631 nM (active); with ATS95 it was 1000 nM (active); with CP203, 3380 nM (active); in the experiment with DIV14, 2390 nM (active); in the experiment on GB4, 1200 nM (active).
As for `COC1C=CO[C@@]2(C)Oc3c(C)c(O)c4c(O)c(c5c(nc6cc(C)ccn65)c4c3C2=O)NC(=O)/C(C)=C\C=CC(C)C(O)[C@@H](C)C(O)C(C)[C@@H](OC(C)=O)C1C` (stereo not given in full), the Potency entry in experiment [1], in experiment [2] and in experiment [3] was “inactive” in each case. Moreover, the Potency in the experiment on 7G8 was 3160 nM (active); in the experiment with ATS95 it was 10000 nM (active); with DIV14 it was 1070 nM (active); with GB4, 3790 nM (active).
Take `COC1C=CO[C@@]2(C)Oc3c(C)c(O)c4c(O)c(c(C=NN5CCN(C)CC5)c(O)c4c3C2=O)NC(=O)/C(C)=C\C=CC(C)C(O)[C@@H](C)C(O)C(C)[C@H](OC(C)=O)C1C` (stereo not given in full): the Potency result in experiment [2], in experiment [3] and in experiment [6] was “inactive” in each case. In addition, the Potency was 20300 nM (active) in [5]; 112 nM (active) in the experiment with 7G8; 2510 nM (active) in the experiment with ATS95; 4260 nM (active) in the experiment with CP203; 301 nM (active) in the experiment with DIV14; 953 nM (active) in the experiment with GB4.
For `CNC1CC(N)[C@H](O)[C@@H](O[C@@H]2OC(CO)C3OC4(OC(C(N)CO)C(O)C(O)C4O)O[C@@H]3[C@H]2O)C1O` (stereo not given in full), the Potency result (in [4]; in [2]; in experiment [3]; in experiment [5]; in experiment [6]; with 7G8) was “inactive” in each case. Further, the Potency result with ATS95, with CP203, with DIV14 and in the experiment with GB4 was “inactive” in each case.
Regarding `CCOC(=O)C1=CC(OC(CC)CC)C(NC(C)=O)C(N)C1` (stereo not given), the Potency result (in [1]; in experiment [2]; in [3]; in experiment [5]; in [6]; in the experiment on ATS95) was “inactive” in each case. Besides, the Potency result with CP203 was “inactive”.
With `CC[C@@]12CCCN3CCc4c(n(c5ccccc45)[C@](O)(C(=O)OC)C1)C32` (stereo not given in full), the Potency entry (in experiment [2]; in experiment [3]; in [5]; in the experiment on ATS95; with CP203; in the experiment on DIV14) was “inactive” throughout. Also, the Potency entry in the experiment with GB4 was “inactive”.
Turning to `CC1(C)OC2CO[C@]3(COS(N)(=O)=O)OC(C)(C)OC3C2O1` (stereo not given in full), the Potency result (in experiment [2]; in [3]; in experiment [5]; in [6]; with ATS95; with CP203) was “inactive” in each case. In addition, the Potency entry in the experiment on DIV14 and in the experiment with GB4 was “inactive” in each case.
`CC(=O)N[C@H](CC(C)C)C(=O)O`: the Potency entry (in experiment [2]; in experiment [3]; in experiment [6]; with 7G8; in the experiment with ATS95; in the experiment with CP203) was “inactive” each time. Further, the Potency result with DIV14 and in the experiment with GB4 was “inactive” in each case.
`NCC1CCC(N)C(O[C@@H]2C(O)[C@H](O[C@H]3OC(CO)C(O)C(N)C3O)[C@@H](N)C[C@H]2N)O1` (stereo not given in full): the Potency result (in [4]; in experiment [2]; in [3]; with ATS95; in the experiment on CP203; in the experiment with DIV14) was “inactive” throughout. The Potency result in the experiment with GB4 is “inactive”.
For `CC(C)=CCC[C@](C)(O)C1CC=C(C)CC1` (stereo not given in full), the Potency entry (in experiment [2]; in experiment [3]; in experiment [5]; in experiment [6]; with 7G8; with ATS95) was “inactive” each time. The Potency entry in the experiment on CP203, in the experiment with DIV14 and in the experiment with GB4 was “inactive” throughout.
`CCCC(=O)O[C@]1(C(=O)CO)CCC2[C@@H]3CCC4=CC(=O)CC[C@]4(C)C3C(O)C[C@]21C` (stereo not given in full): the Potency result (in [4]; in [2]; in [3]; in experiment [6]; with 7G8; in the experiment with ATS95) was “inactive” in each case. The Potency result in the experiment with CP203, with DIV14 and in the experiment with GB4 was “inactive” in each case.
With `CC1CCC(C(C)C)C(=O)C1` (stereo not given), the Potency entry (in experiment [4]; in experiment [2]; in [3]; in [5]; with 7G8; in the experiment on ATS95) was “inactive” each time. The Potency result in the experiment on CP203, in the experiment on DIV14 and in the experiment with GB4 was “inactive” throughout.
For `COC(=O)C(Cc1ccccc1)NC(=O)C(N)CC(=O)O` (stereo not drawn) (H-Asp-Phe-OMe; configuration not given here), the Potency result (in [4]; in experiment [2]; in experiment [3]; in [6]; with 7G8; in the experiment with ATS95) was “inactive” in each case. The Potency entry with CP203, in the experiment on DIV14 and in the experiment on GB4 was “inactive” throughout.
For `Cc1cc(O)c(C=O)c2c1C(=O)Oc1c(COC(=O)/C=C/C(=O)O)c(O)c(C(=O)O)c(C)c1O2`, the Potency result in experiment [1], in experiment [2] and in experiment [3] was “inactive” in each case.
As to `C[C@]12C=CC(=O)C=C1CCC1C2C(O)C[C@]2(C)C1CC[C@]2(O)C(=O)CO` (stereo not given in full), the Potency result (in [1]; in experiment [2]; in [3]; in [5]; in experiment [6]; in the experiment on 7G8) was “inactive” throughout. In addition, the Potency entry with ATS95, in the experiment with CP203, in the experiment with DIV14 and with GB4 was “inactive” throughout.
As to `COC(=O)N/N=C/C1=C[N+](=O)c2ccccc2[N+]1=O`, the Potency result (in experiment [4]; in experiment [2]; in experiment [3]; in experiment [5]; in the experiment with 7G8; in the experiment with ATS95) was “inactive” each time. Also, the Potency result in the experiment on DIV14 and in the experiment with GB4 was “inactive” in each case.
Consider `CC(=O)OC1CCC2C3CCc4cc(O)ccc4C3CCC12C` (stereo not given), for which the Potency result (in [2]; in experiment [3]; in [5]; in experiment [6]; in the experiment on ATS95; in the experiment with CP203) was “inactive” throughout. Moreover, the Potency entry in the experiment with DIV14 and in the experiment on GB4 was “inactive” in each case.
As for `Nc1nc2ncc(CNc3ccc(C(=O)NC(CCC(=O)O)C(=O)O)cc3)nc2c(=O)[nH]1` (stereo not given), the Potency result (in experiment [4]; in experiment [2]; in [3]; in [5]; in the experiment with 7G8; in the experiment with CP203) was “inactive” in each case. For the same molecule, the Potency entry with GB4 was “inactive”.
As for `COc1ccc2cc(C(C)CO)ccc2c1` (stereo not given), the Potency result (in experiment [4]; in [2]; in [3]; in experiment [6]; in the experiment on 7G8; with ATS95) was “inactive” each time. Moreover, the Potency entry in the experiment with CP203, in the experiment on DIV14 and in the experiment on GB4 was “inactive” throughout.
